In PubChem BioAssay AID2025 (NMMLSC, 2009) one finds percent response vs DMSO data, which are given here for 24 molecules.

In all, about 330,000 compounds went through this assay and about 980 (0.3%) were called active.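 How the source made its calls: active means percent response vs DMSO below 50%; inconclusive means fewer than 70 events counted for the yeast strain; inactive means the rest.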 Only a selection was taken, and actives are over-represented in it overall.

The assay in a line: compounds altering RPL19A-GFP fluorescence, TOR branch – cell-based, S. cerevisiae, multiplex flow cytometry, MLPCN, primary screen (AID 2025).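 Further: median channel GFP fluorescence of the barcoded RPL19A-GFP strain; ratio of sample median GFP to plate DMSO average so 100% = DMSO; lower means less RPL19A-GFP as with rapamycin TOR inhibition.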 The note with it: S. cerevisiae RPL19A-GFP strain, 3 h, at 10 µM, stronger effect = lower value. Background: A flow cytometer gives signals particle by particle.
For the molecule `Cc1cc(OCC(=O)Nc2c(C)n(C)n(-c3ccccc3)c2=O)ccc1[N+](=O)[O-]`, the percent response vs DMSO was 97.2% (inactive).

On to `C=CCN(CC=C)S(=O)(=O)c1ccc(C(=O)Nc2nc3c(s2)CCc2ccccc2-3)cc1`, for which the percent response vs DMSO is 103% (inactive).

In the case of `CCCN1CCN(C(=O)CCCNC(=O)c2ccc(Cl)cc2)CC1`, the percent response vs DMSO was 98.3% (inactive).

As to `O=P(c1cccs1)(c1cccs1)c1cccs1`, the percent response vs DMSO was 98.8% (inactive).

`COc1ccc(CN2CCCC(N3CCc4ccccc4C3)C2)c(O)c1` (centres undefined): the percent response vs DMSO is 101% (inactive).

As for `Cc1cc(NC(=O)CCC(=O)N(CC(=O)NC2CCCC2)c2ccc(F)cc2)no1`, the percent response vs DMSO is 100% (inactive).

On to `CCC(c1nnnn1Cc1ccco1)N(CCc1ccccc1)Cc1cc2cccc(C)c2[nH]c1=O` (centres undefined), for which the percent response vs DMSO was 100% (inactive).

With `CC(C)(C)NC(=O)CN(Cc1cccs1)C(=O)CNS(=O)(=O)c1ccccc1`, the percent response vs DMSO was 107% (inactive).

Regarding `CCCOc1ccc(-c2c(C(=O)N/N=C/c3ccco3)nnn2-c2nonc2N)cc1`, the percent response vs DMSO is 99.2% (inactive).

Turning to `COc1ccc(CNC(=O)C2CCN(C(=O)c3ccccc3)CC2)cc1`, the percent response vs DMSO is 82.1% (inactive).

As to `CC1(C)OC(=O)N2CCc3ccccc3C21C` (centres undefined), the percent response vs DMSO was 99% (inactive).

On to `O=C(CCc1ccc(S(=O)(=O)N2CCOCC2)cc1)NN=C1CCCCCCC1`, for which the percent response vs DMSO is 101% (inactive).

In the case of `O=C(c1ccco1)N(Cc1nc2ccccc2c(=O)[nH]1)C1CCCC1`, the percent response vs DMSO was 16.5% [may fluoresce violet] (active).

In the case of `CCOC(=O)N1CCC(N(CCOC)C(=O)Nc2ccc(C)c(C)c2)CC1`, the percent response vs DMSO is 89.6% (inactive).

As to `O=C(O)CSc1nccc2ccccc12`, the percent response vs DMSO is 102% (inactive).

As to `Cc1cccc(NC(=O)c2ccc3nsnc3c2)c1C`, the percent response vs DMSO was 103% (inactive).

With `O=c1c2c(nc3nc[nH]n13)CCC2`, the percent response vs DMSO is 19.2% [may fluoresce violet] (active).

On to `COc1cccc(C2SCC(=O)N2c2cccc(C)c2)c1OC` (centres undefined), for which the percent response vs DMSO was 49.7% [may fluoresce violet] (active).

As to `CCNS(=O)(=O)c1ccc(NC(=O)c2cncc(Br)c2)cc1`, the percent response vs DMSO was 96.5% (inactive).

As for `CCOc1ncccc1C(=O)OCC(=O)NC1CC1`, the percent response vs DMSO was 99.9% (inactive).

For `NC(=O)C1CCN(CC(O)CSc2ccc(F)cc2)CC1` (centres undefined), the percent response vs DMSO is 99.8% (inactive).

As for `Cc1ccc(SCC2=NNC(=O)C2)cc1`, the percent response vs DMSO was 38.4% [may fluoresce violet] (active).

Consider `Cc1ccc(NC(=S)N(CCCN2CCCC2)Cc2cccn2Cc2ccc(Cl)cc2)cc1`, for which the percent response vs DMSO is 99.4% (inactive).

For `CCCC(=O)N(CCc1ccccc1)Cc1nc2ccccc2c(=O)[nH]1`, the percent response vs DMSO is 90.4% (inactive).
